SARS PLpro yeast = inhibitors of SARS-CoV papain-like protease in yeast. actives 0.19% (n = 330,000). S. cerevisiae expressing SARS-CoV PLpro, growth rescue. Potency, µM (highest dose often 32.9 µM), for inactives: top-dose activity, positive = growth rescue, usual class: activators; calls by dose curve; note: 0% is about no effect; nearly all actives have a fitted effect of over 55% in size
Sm TGR block = inhibitors of Schistosoma mansoni thioredoxin glutathione reductase. Q962Y6. purified TGR, DTNB reduction, TNB absorbance 405 nm. Potency, µM (series often up to 114 µM), without a hit: top-dose activity change, negative = inhibition, usual class: inhibitors. actives 3% (n = 360,000); active = well fitted inhibition curve with a large enough effect; inconclusive = small, poorly fitted or top-dose-only effect; inactive = no such curve, though single readings can be large or run the other way; note: % is set by controls: 0 for no effect and ±100 for the full control effect; nearly all actives have a fitted effect of over 60% in size
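First, TGR (20 nM dispensed) and NADPH were mixed with compound. Second, a 15 min room-temperature incubation followed. Third, further NADPH and then DTNB were added to start the reaction. Finally, TNB absorbance was monitored kinetically.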
* hit, by the source's call; ! = not active in a repeat. In the library only some 3% were active in any assay of this set; here they are far more common. Potency is the fitted concentration of half-maximal effect.

What do the screens show for `O=C(Nc1ccccc1F)Nc1ccccc1F`?
SARS PLpro yeast: -1%; Sm TGR block: -4%

How did [O-][n+]1c2c(nn1-c1ccccc1)/C(=N/O)CCC2 do in these assays?
SARS PLpro yeast: -1%

What do the screens show for `CC(C)NC(=O)CCn1c(SCc2c(F)cccc2Cl)nc2c(sc3ccccc32)c1=O`?
Sm TGR block: 8%

Results for C[c-]1[c-](C)[c-](C)[c-](C)[c-]1C.[Fe].c1cc2nccc(N3CCCC3)[c-]2c1 (stereo not drawn) ?
SARS PLpro yeast: 6%; Sm TGR block: 3.2µM*!

What do the screens show for `CCCN1CCC(=O)N([C@H](CSc2ccc(C)cc2)Cc2ccccc2)CC1`?
SARS PLpro yeast: 0%; Sm TGR block: inconclusive

What do the screens show for `CCOC(=O)C1CCN(C(=O)COc2ccc(Br)cc2)CC1`?
SARS PLpro yeast: 1%; Sm TGR block: -26%

How did Cc1cc2oc(=O)cc(C)c2cc1NC(=O)CCl do in these assays?
SARS PLpro yeast: 17%; Sm TGR block: 13µM*

What do the screens show for `CCS(=O)(=O)C1=NN2C(=N)/C(=C\c3ccc(OS(=O)(=O)c4ccccc4)cc3)C(=O)N=C2S1`?
SARS PLpro yeast: 23%; Sm TGR block: 45µM*

What do the screens show for `Cc1ccc(S(=O)(=O)C(CNC(=O)COc2ccccc2)c2cccs2)cc1` (stereo not drawn)?
Sm TGR block: -18%

Results for Cc1ccc(S(=O)(=O)NCC(=O)OCC(=O)NCCc2ccccc2)cc1 ?
SARS PLpro yeast: 3%; Sm TGR block: -1%

What do the screens show for `Clc1nnc(N/N=C/c2ccccc2)c2ccccc12`?
SARS PLpro yeast: -3%; Sm TGR block: 0%

Results for CCOC(=O)C1CCN(C(c2ccc(C)cc2)c2sc3nc(-c4ccco4)nn3c2O)CC1 (stereo not drawn) ?
Sm TGR block: -6%

What do the screens show for `CCOc1ccc(CCNC(=O)c2cc3cccc4c3n2CCS4)cc1`?
Sm TGR block: 7%

What do the screens show for `Cc1ccccc1CSc1nc2c(sc3ccccc32)c(=O)n1CCCC(=O)NCCCOC(C)C`?
Sm TGR block: 8%

What do the screens show for `C=CCOc1ccc(C2NC(=S)NC3=C2CCc2ccccc23)cc1` (stereo not drawn)?
SARS PLpro yeast: 0%; Sm TGR block: 56µM*

Results for CCOC(=O)N1CCN(S(=O)(=O)c2ccc(C(=O)Nc3nnc(CC)o3)cc2)CC1 ?
SARS PLpro yeast: inconclusive; Sm TGR block: 5%

Results for NS(=O)(=O)c1ccc2ccccc2c1 ?
SARS PLpro yeast: 1%; Sm TGR block: -9%

How did O=C1CCCc2c1cc(C(=O)NCc1ccco1)c(=O)n2-c1ccccc1 do in these assays?
SARS PLpro yeast: -3%; Sm TGR block: -9%

How did O=C(Nc1cccc(C(F)(F)F)c1)c1cc(CN2CCOCC2)on1 do in these assays?
Sm TGR block: 1%

What do the screens show for `O=C(NNC(=O)c1ccc([N+](=O)[O-])cc1)c1ccc(Br)cc1`?
SARS PLpro yeast: 2%; Sm TGR block: -3%

How did N#CCCS(=O)(=O)c1nnnn1-c1ccccc1 do in these assays?
SARS PLpro yeast: -32%; Sm TGR block: 7.1µM*

How did CCOC(=O)c1cccc(NC(=O)/C=C/c2cccc([N+](=O)[O-])c2)c1 do in these assays?
SARS PLpro yeast: 3%; Sm TGR block: 0%

How did CC1CN(c2ccc(Cl)cc2)c2nc3c(c(=O)[nH]c(=O)n3C)n2C1 (stereo not drawn) do in these assays?
SARS PLpro yeast: -1%; Sm TGR block: -2%

What do the screens show for `COc1ccc(N2CCN(C(=O)c3cn(C)c4ccc(S(=O)(=O)N(C)C5CCCCC5)cc4c3=O)CC2)cc1`?
Sm TGR block: -3%

How did Cn1c2ccccc2c(=O)c2c(=O)n(Cc3ccco3)c(-c3ccc(Cl)cc3Cl)nc21 do in these assays?
SARS PLpro yeast: 0%; Sm TGR block: 14µM*

How did COc1cc(/C=N/NC(=O)c2cccs2)ccc1O do in these assays?
SARS PLpro yeast: 1%; Sm TGR block: -5%

How did Cc1cc2ccccc2n1-c1ccc(C(=O)N2CCC(C(=O)NCc3ccc(F)cc3)CC2)s1 do in these assays?
Sm TGR block: -4%

Results for Cc1ccc(Nc2nc(C)cc(C)n2)c(C(=O)O)c1 ?
Sm TGR block: 17%

How did O=C(O)C1=CC(c2ccc(Br)cc2)n2ncnc2N1 (stereo not drawn) do in these assays?
Sm TGR block: 11%

How did O=C(CCS(=O)(=O)Cc1ccccc1)N1CCN(c2ccc([N+](=O)[O-])cc2)CC1 do in these assays?
SARS PLpro yeast: 0%; Sm TGR block: 25µM*

Results for O=C(Nc1cccc(C(F)(F)F)c1)c1cc2nc(-c3ccco3)cc(C(F)(F)Cl)n2n1 ?
Sm TGR block: 4%

Results for C=CC(O)(C#CCN(CC)CC)c1ccccc1 (stereo not drawn) ?
SARS PLpro yeast: -1%; Sm TGR block: 45µM*

What do the screens show for `CCOC(=O)c1[nH]c(C)c(/C(O)=C2\C(=O)C(=O)N(CCN(C)C)C2c2ccco2)c1C` (stereo not drawn)?
SARS PLpro yeast: 2%; Sm TGR block: 56µM*
